# Experimental data published in PubChem BioAssay AID463173 (ICCB-Longwood Screening Facility, Harvard Medical School, 2010).
# Out of some 52,000 compounds screened, about 4,300 (8.3%) were called active. This is one part of a sample in which actives are shown more often than they occur. Rule as the data show it: active = survival mostly below about 52% (no sharp cut-off); inactive = mostly above about 56%.
# Test system: DeltatarO mutant
# Experiment: growth inhibition of S. aureus wild type versus tarO mutant, primary screen, teichoic acid synthesis inhibitors, RN4220, OD600 (AID 463173)
# Conditions: OD600, 18 h, active compounds read low, screened at 18.75 µg/mL (by protocol)
row,Compound,survival
1,CCCn1c(=NC(=O)c2cc3ccccc3o2)c(C(=O)OCC)cc2c(=O)n3ccccc3nc21,27% (active)
2,CN1CCN(C(c2ccccc2Cl)c2sc3nc(-c4ccco4)nn3c2O)CC1 (centres undefined),131% (inactive)
3,O=C(CCCc1ccccc1)NC1CC(=O)N(c2cccc(F)c2)C1 (centres undefined),120% (inactive)
4,O=S(=O)(Nc1cccc(-c2ccc(N3CCOCC3)nn2)c1)c1ccc(F)cc1F,62% (inactive)
5,COc1ccc(C(=O)Nc2cc(C)c(O)c(-c3nc4ccccc4s3)c2)cc1OC,51% (inactive)
6,Cc1ccc(Cl)cc1N1CCN(c2ncnc3onc(C)c23)CC1,52% (active)
7,COc1ccccc1N1CCN(c2ncnc3c2cnn3C)CC1,83% (inactive)
8,COc1ccc(C(=O)c2cn(Cc3ccccc3OC)c3cc4c(cc3c2=O)OCO4)cc1,95% (inactive)
9,CCOc1ccccc1NC(=O)CCc1nc(-c2cccc(C)c2)no1,73% (inactive)
10,CCOc1ccc(CCNC(=O)CCn2c(=O)c3cccn3c3ccc(F)cc32)cc1,50% (inactive)
11,Cc1cn(C)c(CC(=O)NCc2ccccc2)c1C(=O)O,85% (inactive)
12,CCOC(=O)c1c(NC(=O)C2c3ccccc3Oc3ccccc32)sc(C)c1CC,24% (active)
13,COc1ccccc1N1CCN(C(=O)c2cc3c(=O)n(C)c4ccccc4c3s2)CC1,73% (inactive)
14,Cc1ccc2c(c1)cc1c(=O)n(CC(=O)NCc3ccco3)nc(C)n12,84% (inactive)
15,COc1ccccc1-c1nnc(C2CCN(C(=O)c3cccc(Cl)c3)CC2)o1,88% (inactive)
16,CCOC(=O)c1cc2c(=O)n3ccccc3nc2n(CC2CCCO2)c1=NC(=O)c1cccc(C)c1 (centres undefined),29% (active)
17,COc1cccc(C2CC(=O)Nc3c2ccc(C)c3C)c1OC (centres undefined),94% (inactive)
18,Cc1ccc(C(=O)Nc2ccc(C(=O)OCc3cc(=O)n4c5c(sc4n3)CCCC5)cc2)cc1,83% (inactive)
19,Cc1ccc2nc3c(c(Nc4ccc(C)c(C)c4)c2c1)CCC3,38% (active)
20,COc1ccc(NC(=O)Cn2ccn(-c3ccc(C)c(C)c3)c(=O)c2=O)cc1Cl,72% (inactive)
21,COc1cc2ccccc2cc1C(=O)Nc1ccc2oc(-c3ccc(F)cc3)nc2c1,43% (active)
22,CS(=O)(=O)N1CCC(n2c(C(F)(F)F)nc3cccnc32)CC1,47% (active)
23,COc1ccccc1OCCn1c(-c2ccc(Cl)cc2)nc2ccccc2c1=O,77% (inactive)

row,Compound,survival
1,CCOC(=O)c1cc(-c2ccccc2)n(-c2cccc(C(=O)Nc3cccc(C(C)=O)c3)c2)c1C,89% (inactive)
2,CC(C(=O)Nc1ccccc1)n1nnc2sc3c(c2c1=O)CCCC3 (centres undefined),61% (inactive)
3,O=C(c1cccc(C(F)(F)F)c1)C1CCN(C(=O)N2CCOCC2)CC1,103% (inactive)
4,Cc1nc(CC(=O)Nc2ccc(N(C)C)cc2)cs1,45% (active)
5,Cc1ccc(NC(=O)c2cc(-c3cccs3)nc3ccccc23)c(C)c1,57% (active)
6,COc1ccc(CN(Cc2ccco2)c2cnc(S(C)(=O)=O)nc2C(=O)Nc2ccc(C)c(Cl)c2)cc1,47% (inactive)
7,CC(C)(C)c1ccc(CSC2=Nc3ccccc3C3=NC(CC(=O)NCc4cccs4)C(=O)N23)cc1 (centres undefined),68% (inactive)
8,c1ccc(Cc2nnc(SCc3nc(-c4cccs4)no3)n2-c2ccccc2)cc1,56% (inactive)
9,O=C(NCc1ccccc1Cl)C1CCCN(c2nc3ccccc3n3cccc23)C1 (centres undefined),46% (active)
10,C=Cn1c(C)c(C(C#N)=C(C#N)C#N)c2c1CCCC2,2% (active)
11,COc1ccc(OC)c(NC(=O)c2c(NCc3cccs3)sc3c2CCCCC3)c1,67% (inactive)
12,COc1ccc(CNC(=O)Cn2c(=O)c3cccn3c3ccccc32)cc1,47% (inactive)
13,COc1ccc(-c2noc(-c3ccc(N4CCCC4)c([N+](=O)[O-])c3)n2)cc1OC,59% (inactive)
14,C[n+]1ccn(CC(=O)c2ccccc2)c1,78% (inactive)
15,COc1ccc(C)cc1-n1cnc2cc(C(=O)NC3CCCC3)ccc21,119% (inactive)
16,CN(C)S(=O)(=O)n1cc(/C=C(\NC(=O)c2ccccc2)C(=O)NCCCn2ccnc2)c2ccccc21,104% (inactive)
17,Cc1ccc(-c2cc(NC(=O)COc3c(C)cc(C)cc3C)on2)cc1,67% (inactive)
18,Cc1ccc(C)c(CN2C(=O)c3ccccc3S(=O)(=O)c3ccc(C(=O)NCCc4ccc(Cl)cc4)cc32)c1,111% (inactive)
19,Cc1cc2ncn(S(=O)(=O)c3ccc(S(N)(=O)=O)cc3)c2cc1C,84% (inactive)
20,Cc1ccc(NC(=O)CN2C(=O)COc3ccc(S(=O)(=O)N4CCOCC4)cc32)cc1N(C)C,99% (inactive)
21,Cc1ccc(Cn2c(SCC(=O)NCc3ccccc3)nc3ccsc3c2=O)cc1,92% (inactive)
22,CCOc1ccc(-c2nc(CSCC(=O)NCc3ccc(Cl)cc3)c(C)o2)cc1,95% (inactive)
23,CCOC(=O)Cn1c2[n+](c3ccccc31)CC(O)CS2 (centres undefined),72% (inactive)

row,Compound,survival
1,Cc1cc(C(=O)NCC(=O)O)c(C)o1,76% (inactive)
2,COc1ccc(-c2nc3scc(CCNS(=O)(=O)c4c(C)cc(C)cc4C)n3n2)cc1OC,85% (inactive)
3,COc1ccc(NC(=O)CCn2c(=O)c3cccn3c3ccccc32)c(OC)c1,47% (active)
4,CCOC(=O)CN1N=NC2C(=O)N(c3ccccc3)C(=O)C21 (centres undefined),92% (inactive)
5,CC(=O)Nc1ccc(NC(=O)c2ccc3c(c2)CCN3S(=O)(=O)c2ccc(Cl)cc2)cc1,113% (inactive)
6,CCCCC1CCC(C(=O)N2CC(=O)Nc3ccc(Cl)cc3C2c2ccc(F)cc2)CC1 (centres undefined),40% (active)
7,CC(=O)Nc1cccc(NC(=O)Cn2cnc3c2c(=O)n(C)c(=O)n3C)c1,70% (inactive)
8,CCOC(=O)c1ccc(NC(=O)CC2C(=O)N(c3cccc(C)c3)C(=O)N2CCOC)cc1 (centres undefined),74% (inactive)
9,CCN(C(=O)CSc1nc2ncccc2[nH]1)c1ccc(C(C)C)cc1,43% (active)
10,O=C(Nc1cccnc1)c1cccc(C(=O)Nc2cccnc2)c1,79% (inactive)
11,CCc1cccc(NC(=O)C2CCC(CNS(=O)(=O)c3ccc(Br)s3)CC2)c1 (centres undefined),79% (inactive)
12,Cc1ccccc1NC(=O)CCNC(=O)Cn1ccc2ccccc2c1=O,70% (inactive)
13,CC(Oc1ccccc1)C(=O)Nc1nc2ccc(S(N)(=O)=O)cc2s1 (centres undefined),102% (inactive)
14,COc1ccc(NC(=O)c2ccco2)cc1NC(=O)c1ccc(OC(C)C)cc1,121% (inactive)
15,CCOc1cccc2cc(-c3nc4sc5c(c4c(=O)[nH]3)CCC(C(C)(C)C)C5)c(=O)oc12 (centres undefined),79% (inactive)
16,C=C(C)CSc1nc2sc3c(c2c(=O)n1-c1ccccc1)CCC(C)C3 (centres undefined),84% (inactive)
17,Cc1cccc(OC(=O)c2cc(-c3ccc4c(c3)OCCO4)on2)c1,-2% (active)
18,CCOc1ccc(S(=O)(=O)n2nc(C)c(S(=O)(=O)N3CCCCCC3)c2C)cc1,115% (inactive)
19,COc1ccc(NC(=O)C(Cc2c[nH]c3ccccc23)NC(=O)OC(C)(C)C)cc1 (centres undefined),48% (inactive)
20,CCN(CCCNC(=O)c1cc2cc3ccc(C)cc3nc2s1)c1ccccc1,126% (inactive)
21,CCOc1ccc(NC(=O)CN(c2ccc(C)cc2)S(=O)(=O)c2cccs2)cc1,83% (inactive)
22,CCN(c1ccccc1)S(=O)(=O)c1nnc(NC(=O)COc2ccc(OC)cc2)s1,55% (inactive)
23,O=C(Cn1c(=O)n(Cc2ccco2)c(=O)c2oc3ccccc3c21)Nc1ccccc1,67% (inactive)

row,Compound,survival
1,CCN(CC)Cc1c(NC(=O)c2ccc(OC)cc2)sc2c1CCCC2,71% (inactive)
2,CCc1cccc(CC)c1NC(=O)c1c(C)oc2ccc(O)c(CN3CCCC3)c12,113% (inactive)
3,CCCC12CN3CC(CCC)(CN(C1)C3c1ccc(OCc3ccccc3)cc1)C2=O (centres undefined),112% (inactive)
4,COc1ccc(N(C(=O)/C=C\C(=O)Nc2ccc(Cl)cc2)C(C(=O)NCc2ccco2)c2ccc(C)cc2)cc1 (centres undefined),115% (inactive)
5,COc1cc(OC)c(C2Nc3ccccc3-c3nnc(SCc4ccccc4)nc3O2)cc1OC (centres undefined),54% (inactive)
6,CCOC(=O)c1c(C)oc2nc(C)nc(N3CCN(c4ccccc4)CC3)c12,83% (inactive)
7,CCCCN1C(=O)c2[nH]nc(-c3ccccc3O)c2C1c1ccc(OCc2ccccc2)cc1 (centres undefined),43% (active)
8,CCc1ccc(S(=O)(=O)c2nnn3c2nc(N2CCC(C(N)=O)CC2)c2cc(Cl)ccc23)cc1,69% (inactive)
9,Cc1ccc(C)c(-c2[nH]c3c(c2-c2c(-n4cccc4)n(C)c(=O)n(C)c2=O)c(=O)n(C)c(=O)n3C)c1,64% (inactive)
10,CCC(Cn1nnc2ccccc2c1=O)NC(=O)Nc1ccccc1Cl (centres undefined),85% (inactive)
11,CCOC(=O)c1[nH]c(C)c(CCC(=O)NCc2ccc(OC(C)C)cc2)c1C,80% (inactive)
12,CC1CCCCN1c1c(S(=O)(=O)c2ccc(Cl)cc2)cnc2ccccc12 (centres undefined),102% (inactive)
13,CCOC(=O)c1oc2c(c1C)-c1nn(Cc3ccc(Cl)cc3)cc1CC2,16% (active)
14,CC(=O)N1CCC2(CC1)OC(=O)C(C)=C2C(=O)Nc1cccc(Cl)c1C,70% (inactive)
15,COc1cc(OC)c(NS(=O)(=O)c2c(C)nc3sc(C)cn3c2=O)cc1Cl,65% (inactive)
16,Cc1cccc(C)c1-n1ncc(C(=O)Nc2ccc3c(c2)OCO3)c1C1CCN(C(=O)OC(C)(C)C)CC1,100% (inactive)
17,Cc1ccccc1OCc1ccc(-c2nc(C#N)c(NCCCN(C)C)o2)o1,59% (inactive)
18,Cc1cc(C)cc(NC(=O)c2sc3nc[nH]c(=O)c3c2C)c1,91% (inactive)
19,COc1cccc(CNC(=O)CCc2nc(-c3ccc(C)cc3)no2)c1,145% (inactive)
20,O=C(Nc1ccc(N2CCOCC2)c(C(=O)O)c1)c1ccc(Br)cc1,8% (active)
